# ChEMBL document CHEMBL3988442, “University of Dundee, Small-Polar-MMV Screening Library” (2021)
# For some of these results: Measured potencies and affinities stand elsewhere.
# Legend:
# Parameters in all cases: scale not given: direction of the effect not stated beside the values
# [1] = biological target: Protein translocase subunit SecA (Escherichia coli (strain K12)) (UniProt P10408); assay: Assay to Identify E. coli SecA ATPase Inhibitors; format: functional; conditions: 30 µM
# [2] = biological target: T1, Ubiquitin-activating enzyme e1, putative (Leishmania donovani (strain BPK282A1)) (UniProt E9BSI1); assay: Leishmania donovani Ubiquitin Activating Enzyme (LdE1); format: functional; conditions: 30 µM
# T1 sequence (whole entry): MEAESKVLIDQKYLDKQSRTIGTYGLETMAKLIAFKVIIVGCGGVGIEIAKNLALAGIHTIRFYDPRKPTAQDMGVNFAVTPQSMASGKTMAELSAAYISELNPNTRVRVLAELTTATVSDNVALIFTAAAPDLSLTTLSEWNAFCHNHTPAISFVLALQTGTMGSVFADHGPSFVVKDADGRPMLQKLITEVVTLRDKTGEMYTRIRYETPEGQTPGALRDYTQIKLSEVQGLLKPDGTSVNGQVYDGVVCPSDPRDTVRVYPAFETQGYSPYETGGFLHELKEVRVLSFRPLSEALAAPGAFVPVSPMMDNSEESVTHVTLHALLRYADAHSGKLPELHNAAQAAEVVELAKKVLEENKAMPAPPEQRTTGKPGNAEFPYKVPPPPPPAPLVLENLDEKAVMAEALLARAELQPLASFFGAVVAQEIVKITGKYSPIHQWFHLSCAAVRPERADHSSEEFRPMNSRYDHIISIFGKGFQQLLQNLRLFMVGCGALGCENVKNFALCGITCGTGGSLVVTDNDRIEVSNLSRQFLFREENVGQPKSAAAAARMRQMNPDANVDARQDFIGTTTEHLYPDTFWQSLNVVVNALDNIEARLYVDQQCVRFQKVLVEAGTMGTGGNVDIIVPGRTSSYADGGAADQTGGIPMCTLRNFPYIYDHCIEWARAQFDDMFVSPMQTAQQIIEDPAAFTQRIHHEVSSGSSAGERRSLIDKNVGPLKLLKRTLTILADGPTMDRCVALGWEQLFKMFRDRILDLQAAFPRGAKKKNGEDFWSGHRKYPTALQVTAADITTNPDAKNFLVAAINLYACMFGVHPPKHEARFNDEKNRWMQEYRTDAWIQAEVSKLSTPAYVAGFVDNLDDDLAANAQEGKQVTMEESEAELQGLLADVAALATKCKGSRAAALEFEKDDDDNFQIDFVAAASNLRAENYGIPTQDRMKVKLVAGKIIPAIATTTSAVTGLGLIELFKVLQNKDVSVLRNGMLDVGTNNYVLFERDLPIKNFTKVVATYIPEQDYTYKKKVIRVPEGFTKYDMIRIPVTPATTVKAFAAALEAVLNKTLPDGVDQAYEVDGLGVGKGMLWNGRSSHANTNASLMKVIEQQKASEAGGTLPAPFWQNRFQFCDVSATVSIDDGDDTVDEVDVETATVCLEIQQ
# [3] = biological target: AMP-activated protein kinase, AMPK (Homo sapiens) (UniProt P54646+O43741+P54619+Q9UGJ0+Q9Y478+Q13131+Q9UGI9); assay: AMP-dependent Kinase enzyme assay. An in vitro enzyme assay that detects ADP turnover that is directly proportional to AMPK activity. This uses naive AMPK that is activated during the assay with MK-8722; format: functional; conditions: 30 µM
# [4] = biological target: Sialic acid-binding Ig-like lectin 9 (Homo sapiens) (UniProt Q9Y336); assay: Hs-Siglec9 ALPHAscreen SOP 20170721; conditions: 10 µM
# [5] = tested on: Trypanosoma cruzi; assay: Trypanosoma cruzi phosphomannomutase and mannose-1-phosphate guanylyltransferase assay; format: functional; conditions: 10 µM
# [6] = biological target: T2, Arginase-2, mitochondrial (Homo sapiens) (UniProt P78540); assay: in vitro enzyme assay to detect the production of urea directly proportional to the activity of Arginase II; format: functional; conditions: 33.3 µM; further: in the data most compounds retested in dose-response had high values
# T2 sequence (whole entry): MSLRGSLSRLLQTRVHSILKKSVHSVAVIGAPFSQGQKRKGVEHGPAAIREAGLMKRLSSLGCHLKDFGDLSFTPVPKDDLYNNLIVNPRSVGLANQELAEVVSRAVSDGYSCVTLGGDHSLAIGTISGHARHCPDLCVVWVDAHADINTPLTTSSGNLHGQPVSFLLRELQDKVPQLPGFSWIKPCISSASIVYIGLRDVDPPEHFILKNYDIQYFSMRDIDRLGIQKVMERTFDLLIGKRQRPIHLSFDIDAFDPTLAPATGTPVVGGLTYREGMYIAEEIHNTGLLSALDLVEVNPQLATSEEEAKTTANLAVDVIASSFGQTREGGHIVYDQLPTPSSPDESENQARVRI
# [7] = biological target: T3, Proteasome subunit beta (Trypanosoma cruzi) (UniProt O96673); assay: Trypanosoma cruzi proteasome chymotrypsin-like activity (TcProtChymo) assay.; further: in the data most compounds retested in dose-response had high values; format: functional; conditions: 9.37 µM
# T3 sequence (whole entry): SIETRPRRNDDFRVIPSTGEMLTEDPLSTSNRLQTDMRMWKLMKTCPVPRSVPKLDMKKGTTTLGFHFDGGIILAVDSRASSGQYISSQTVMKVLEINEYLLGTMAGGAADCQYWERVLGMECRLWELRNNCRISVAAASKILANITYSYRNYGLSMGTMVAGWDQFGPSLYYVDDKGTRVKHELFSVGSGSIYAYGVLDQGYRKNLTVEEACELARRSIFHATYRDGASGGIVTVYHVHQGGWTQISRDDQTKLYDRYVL
# [8] = species on record: Homo sapiens; assay: To identify inhibition of the IFN signalling (Jak-Stat) pathway via expression of an eGFP reporter gene under the control of an IFN-stimulated response element (ISRE) containing MxA promoter.; format: functional; conditions: 30 µM
# [9] = biological target: T4, Tyrosyl-tRNA synthetase, putative (Trypanosoma cruzi (strain CL Brener)) (UniProt Q4DSP6); assay: Trypanosoma cruzi tyrosyl tRNA synthetase (TcYRS) _High Tyrosine SOP; format: functional; conditions: 30 µM; further: in the data most compounds retested in dose-response had high values
# T4 sequence (whole entry): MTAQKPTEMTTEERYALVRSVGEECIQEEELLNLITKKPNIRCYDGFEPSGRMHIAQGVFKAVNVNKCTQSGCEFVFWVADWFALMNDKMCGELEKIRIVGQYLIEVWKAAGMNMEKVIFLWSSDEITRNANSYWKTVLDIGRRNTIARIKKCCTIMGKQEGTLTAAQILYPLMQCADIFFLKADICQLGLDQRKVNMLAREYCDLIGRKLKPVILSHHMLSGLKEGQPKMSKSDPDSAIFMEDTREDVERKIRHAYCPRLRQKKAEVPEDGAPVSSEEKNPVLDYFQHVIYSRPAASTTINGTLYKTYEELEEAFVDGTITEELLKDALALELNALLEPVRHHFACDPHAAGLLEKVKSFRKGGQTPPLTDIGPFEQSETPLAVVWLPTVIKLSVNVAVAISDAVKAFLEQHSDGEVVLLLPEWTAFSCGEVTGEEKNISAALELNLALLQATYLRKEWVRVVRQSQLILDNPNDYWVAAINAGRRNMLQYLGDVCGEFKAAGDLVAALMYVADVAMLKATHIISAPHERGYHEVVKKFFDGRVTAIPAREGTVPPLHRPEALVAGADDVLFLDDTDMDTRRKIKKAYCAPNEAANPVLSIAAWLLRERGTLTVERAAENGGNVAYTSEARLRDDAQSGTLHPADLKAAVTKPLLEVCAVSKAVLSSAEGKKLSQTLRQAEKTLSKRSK
# [10] = biological target: T4, Tyrosyl-tRNA synthetase, putative (Trypanosoma cruzi (strain CL Brener)); assay: Trypanosoma cruzi tyrosyl tRNA synthetase (TcYRS) SOP; format: functional; conditions: 30 µM
# [11] = biological target: Chromo domain-containing protein 1 (Saccharomyces cerevisiae (strain ATCC 204508 / S288c) (Baker's yeast)) (UniProt P32657); assay: ScCHD-1 Enzyme Inhibition Assay; format: functional; conditions: 30 µM; further: in the data most compounds retested in dose-response had high values
# Chain of Chromo domain-containing protein 1 (Saccharomyces cerevisiae (strain ATCC 204508 / S288c) (Baker's yeast)) (P32657 whole entry, the tested form may be a part): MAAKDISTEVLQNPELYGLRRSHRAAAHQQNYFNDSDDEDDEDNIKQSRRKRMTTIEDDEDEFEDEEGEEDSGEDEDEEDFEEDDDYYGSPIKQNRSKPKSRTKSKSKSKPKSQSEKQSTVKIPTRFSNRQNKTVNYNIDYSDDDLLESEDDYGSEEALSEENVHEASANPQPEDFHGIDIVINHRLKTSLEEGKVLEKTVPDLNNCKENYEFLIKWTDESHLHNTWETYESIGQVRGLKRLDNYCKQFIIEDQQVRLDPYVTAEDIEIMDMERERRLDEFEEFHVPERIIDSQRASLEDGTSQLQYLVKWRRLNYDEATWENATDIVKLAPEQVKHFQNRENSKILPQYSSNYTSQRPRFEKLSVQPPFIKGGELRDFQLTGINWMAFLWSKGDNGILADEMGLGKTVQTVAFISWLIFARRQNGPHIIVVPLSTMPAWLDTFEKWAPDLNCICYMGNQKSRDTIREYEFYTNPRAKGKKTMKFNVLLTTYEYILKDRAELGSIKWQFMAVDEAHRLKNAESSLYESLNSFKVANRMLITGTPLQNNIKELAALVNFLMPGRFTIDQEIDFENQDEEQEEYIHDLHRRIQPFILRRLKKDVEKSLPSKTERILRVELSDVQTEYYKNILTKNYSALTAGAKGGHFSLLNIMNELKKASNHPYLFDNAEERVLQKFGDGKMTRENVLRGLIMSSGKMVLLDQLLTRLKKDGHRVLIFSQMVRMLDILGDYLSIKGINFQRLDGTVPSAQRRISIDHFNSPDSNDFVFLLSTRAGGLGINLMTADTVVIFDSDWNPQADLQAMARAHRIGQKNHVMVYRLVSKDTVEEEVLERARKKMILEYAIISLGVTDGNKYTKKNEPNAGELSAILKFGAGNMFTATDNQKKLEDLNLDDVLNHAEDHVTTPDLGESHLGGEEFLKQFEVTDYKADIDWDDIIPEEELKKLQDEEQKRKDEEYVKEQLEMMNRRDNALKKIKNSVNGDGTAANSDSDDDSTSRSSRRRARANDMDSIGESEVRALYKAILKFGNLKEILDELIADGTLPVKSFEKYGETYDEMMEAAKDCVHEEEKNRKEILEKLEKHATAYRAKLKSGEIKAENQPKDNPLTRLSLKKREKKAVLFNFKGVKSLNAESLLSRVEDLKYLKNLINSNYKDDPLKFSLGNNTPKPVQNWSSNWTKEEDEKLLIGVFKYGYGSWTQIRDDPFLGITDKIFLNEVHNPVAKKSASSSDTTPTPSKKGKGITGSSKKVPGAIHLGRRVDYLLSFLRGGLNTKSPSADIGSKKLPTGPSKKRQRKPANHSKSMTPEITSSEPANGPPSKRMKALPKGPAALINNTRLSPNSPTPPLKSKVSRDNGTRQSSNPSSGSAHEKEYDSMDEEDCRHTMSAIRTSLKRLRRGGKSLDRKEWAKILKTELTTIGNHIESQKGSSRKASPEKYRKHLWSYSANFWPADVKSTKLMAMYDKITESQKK
# Chain of Sialic acid-binding Ig-like lectin 9 (Homo sapiens) (Q9Y336 whole entry): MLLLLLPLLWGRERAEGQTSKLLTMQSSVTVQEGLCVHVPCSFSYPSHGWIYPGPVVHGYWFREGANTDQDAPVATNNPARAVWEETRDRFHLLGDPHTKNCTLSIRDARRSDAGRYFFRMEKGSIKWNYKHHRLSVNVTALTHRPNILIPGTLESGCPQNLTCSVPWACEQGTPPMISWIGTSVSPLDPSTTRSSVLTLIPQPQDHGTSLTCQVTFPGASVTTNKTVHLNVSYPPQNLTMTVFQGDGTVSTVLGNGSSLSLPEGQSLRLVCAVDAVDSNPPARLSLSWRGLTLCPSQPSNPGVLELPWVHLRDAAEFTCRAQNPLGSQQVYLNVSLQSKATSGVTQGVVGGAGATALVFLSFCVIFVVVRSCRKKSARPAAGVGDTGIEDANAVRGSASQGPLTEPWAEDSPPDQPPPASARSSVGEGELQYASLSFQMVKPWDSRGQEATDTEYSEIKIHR
# Chain of Protein translocase subunit SecA (Escherichia coli (strain K12)) (P10408 whole entry): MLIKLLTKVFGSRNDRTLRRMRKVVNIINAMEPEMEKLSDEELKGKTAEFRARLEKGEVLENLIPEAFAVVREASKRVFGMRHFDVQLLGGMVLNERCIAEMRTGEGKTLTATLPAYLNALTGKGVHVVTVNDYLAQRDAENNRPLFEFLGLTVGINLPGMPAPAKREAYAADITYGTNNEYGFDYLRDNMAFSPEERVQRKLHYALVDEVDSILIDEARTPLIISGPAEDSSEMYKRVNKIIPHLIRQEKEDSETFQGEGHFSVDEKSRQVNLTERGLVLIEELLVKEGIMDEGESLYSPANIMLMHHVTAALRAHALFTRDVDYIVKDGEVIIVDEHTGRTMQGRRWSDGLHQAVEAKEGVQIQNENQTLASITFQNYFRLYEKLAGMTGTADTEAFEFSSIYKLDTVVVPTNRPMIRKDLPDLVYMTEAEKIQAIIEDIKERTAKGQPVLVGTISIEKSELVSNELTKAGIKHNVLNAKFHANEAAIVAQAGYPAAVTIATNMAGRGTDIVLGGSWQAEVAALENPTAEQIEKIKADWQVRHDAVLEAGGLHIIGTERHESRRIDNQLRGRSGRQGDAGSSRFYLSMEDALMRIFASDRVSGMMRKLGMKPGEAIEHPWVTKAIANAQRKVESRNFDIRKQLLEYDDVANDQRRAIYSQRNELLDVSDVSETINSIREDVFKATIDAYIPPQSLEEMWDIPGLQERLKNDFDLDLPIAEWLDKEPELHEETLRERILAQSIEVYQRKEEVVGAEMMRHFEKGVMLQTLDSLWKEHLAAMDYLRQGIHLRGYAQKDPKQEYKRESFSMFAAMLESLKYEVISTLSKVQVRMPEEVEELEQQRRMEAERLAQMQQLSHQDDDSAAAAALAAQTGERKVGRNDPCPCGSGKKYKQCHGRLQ
Structure (SMILES),Percent Effect [1],Percent Effect [2],Percent Effect [3],Percent Effect [4],Percent Effect [5],Percent Effect [6],Percent Effect [7],Percent Effect [8],Percent Effect [9],Percent Effect [10],Percent Effect [11]
Cc1cccc(CC(=O)NCCCOC(C)C)c1,-0.872%,18.2%,0.619%,-8.05%,-3.75%,0.712%,9.8%,27.8%,9.71%,19.5%,-7.62%
Cc1cc(-c2cnc(N3CCNC(=O)C3)nc2-c2cccnc2C)on1,-2.87%,8%,5.98%,8.08%,1.97%,-2.1%,7.49%,1.83%,5.32%,11.5%,-10.5%
CNC(=O)[C@@]12CCCN(c3ncccn3)[C@@H]1CN(C(=O)NC(C)C)C2,-0.175%,20.8%,3.44%,-13.2%,-0.296%,1.94%,16.5%,12.8%,-6.35%,14.1%,-12.4%
CC(Cc1ccco1)NC(=O)Nc1ccc(N2CCOCC2)nc1 (stereo not given),-3.25%,15.8%,-15.8%,11.3%,1.5%,0.383%,11.2%,-9.28%,3.43%,19.5%,-11.4%
COc1ccc(CN2CC[C@H](NC(C)=O)[C@@H](O)CC2)c(OC)c1,-4.21%,4.05%,9.24%,3.43%,2.77%,-2.55%,13.6%,13%,-1.07%,1.3%,-12.5%
